# Assays:
# Assay in all cases: DAPPL (digital affinity profiling via proximity ligation, sequencing); 10 mM Tris-HCl pH 7.5, 50 mM NaCl, 1 mM DTT, 4% glycerol, room temperature, 30 min; GST-TFs on glutathione beads, 16-mer random dsDNA library, 0.1% formaldehyde crosslink after washing; high values mean tight binding
# FLI1 = biological target: T1, FLI1 (Homo sapiens, UniProt Q01543 1-452); conditions: protein: recombinant; tags: N-terminal GST; dsDNA, one strand shown
# T1 sequence: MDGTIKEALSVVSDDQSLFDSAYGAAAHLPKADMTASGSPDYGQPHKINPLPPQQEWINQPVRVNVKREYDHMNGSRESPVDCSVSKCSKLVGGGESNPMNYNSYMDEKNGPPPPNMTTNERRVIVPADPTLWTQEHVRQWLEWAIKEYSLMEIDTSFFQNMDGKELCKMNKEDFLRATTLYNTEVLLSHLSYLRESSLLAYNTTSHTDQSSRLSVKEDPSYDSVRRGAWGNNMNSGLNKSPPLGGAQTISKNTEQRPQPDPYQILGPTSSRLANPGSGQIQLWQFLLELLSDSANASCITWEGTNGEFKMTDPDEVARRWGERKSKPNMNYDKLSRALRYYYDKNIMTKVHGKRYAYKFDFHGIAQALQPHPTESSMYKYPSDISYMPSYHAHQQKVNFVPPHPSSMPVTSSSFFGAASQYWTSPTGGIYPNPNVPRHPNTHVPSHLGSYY
# In short: (§1)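 The binding signal reported is, for every hexamer, its read frequency for a factor over its read frequency for the tag-only sample. Reads came from pools of yeast-expressed, GST-fused human transcription factors on glutathione beads, barcoded with DNA and mixed with that sample, which were incubated with 200 nmole of a random double-stranded 16-mer DNA library in Tris/NaCl/DTT/glycerol buffer at room temperature for 30 min. After washing, the pools were crosslinked with 0.1% formaldehyde, proximity-ligated with BsaI/T4 ligase for 1 h at 37 °C, PCR-amplified and sequenced on an Illumina NextSeq500.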
# ELK1 = biological target: T2, ELK1 (Homo sapiens, UniProt P19419 1-428); conditions: protein: recombinant; tags: N-terminal GST; dsDNA, one strand shown
# T2 sequence: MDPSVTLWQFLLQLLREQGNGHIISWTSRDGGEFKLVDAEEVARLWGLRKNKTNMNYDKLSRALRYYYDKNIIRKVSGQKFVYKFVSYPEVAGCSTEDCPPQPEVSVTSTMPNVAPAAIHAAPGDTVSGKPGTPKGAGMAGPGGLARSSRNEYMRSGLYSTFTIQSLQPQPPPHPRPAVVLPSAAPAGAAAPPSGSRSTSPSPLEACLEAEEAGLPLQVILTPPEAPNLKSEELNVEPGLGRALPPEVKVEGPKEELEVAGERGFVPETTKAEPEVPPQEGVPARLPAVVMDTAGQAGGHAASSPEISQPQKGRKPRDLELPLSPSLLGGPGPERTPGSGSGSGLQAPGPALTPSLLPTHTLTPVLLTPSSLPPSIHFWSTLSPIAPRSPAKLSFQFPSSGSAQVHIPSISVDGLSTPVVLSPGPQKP
# In short: as §1
# GABPA = biological target: T3, GABPA (Homo sapiens, UniProt Q06546 1-454); conditions: protein: recombinant; tags: N-terminal GST; dsDNA, one strand shown
# T3 sequence: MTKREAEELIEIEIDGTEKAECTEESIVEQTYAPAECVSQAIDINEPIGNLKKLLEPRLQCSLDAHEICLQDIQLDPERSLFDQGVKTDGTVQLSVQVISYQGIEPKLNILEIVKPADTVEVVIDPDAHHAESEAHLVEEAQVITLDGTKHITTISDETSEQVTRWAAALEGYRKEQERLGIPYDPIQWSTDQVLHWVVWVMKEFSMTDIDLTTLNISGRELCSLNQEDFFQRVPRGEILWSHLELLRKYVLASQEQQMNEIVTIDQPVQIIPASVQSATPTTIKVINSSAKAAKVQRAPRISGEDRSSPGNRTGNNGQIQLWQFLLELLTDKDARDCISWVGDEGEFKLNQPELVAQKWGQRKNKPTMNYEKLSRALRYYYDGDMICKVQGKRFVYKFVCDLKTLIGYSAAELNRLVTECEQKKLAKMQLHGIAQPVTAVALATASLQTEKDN
# In short: as §1
# ELF1 = ELF1 (Homo sapiens, UniProt P32519 1-619); conditions: protein: recombinant; tags: N-terminal GST; dsDNA, one strand shown
# In short: as §1
# EHF = biological target: T4, EHF (Homo sapiens, UniProt Q9NZC4 1-300); conditions: protein: recombinant; tags: N-terminal GST; dsDNA, one strand shown
# T4 sequence: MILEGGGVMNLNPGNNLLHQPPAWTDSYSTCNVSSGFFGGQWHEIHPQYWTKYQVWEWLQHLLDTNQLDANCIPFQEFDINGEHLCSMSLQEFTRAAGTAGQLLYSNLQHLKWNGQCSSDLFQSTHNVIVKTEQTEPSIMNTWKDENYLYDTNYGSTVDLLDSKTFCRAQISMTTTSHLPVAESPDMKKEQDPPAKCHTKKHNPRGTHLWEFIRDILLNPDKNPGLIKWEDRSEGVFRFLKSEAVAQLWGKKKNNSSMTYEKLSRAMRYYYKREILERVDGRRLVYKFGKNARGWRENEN
# In short: as §1
# SPI1 = SPI1 (Homo sapiens, UniProt P17947 1-270); conditions: protein: recombinant; tags: N-terminal GST; dsDNA, one strand shown
# In short: as §1
# SPIB = SPIB (Homo sapiens, UniProt Q01892 1-262); conditions: protein: recombinant; tags: N-terminal GST; dsDNA, one strand shown
# In short: as §1
# ELK3 = biological target: T5, ELK3 (Homo sapiens, UniProt P41970 1-407); conditions: protein: recombinant; tags: N-terminal GST; dsDNA, one strand shown
# T5 sequence: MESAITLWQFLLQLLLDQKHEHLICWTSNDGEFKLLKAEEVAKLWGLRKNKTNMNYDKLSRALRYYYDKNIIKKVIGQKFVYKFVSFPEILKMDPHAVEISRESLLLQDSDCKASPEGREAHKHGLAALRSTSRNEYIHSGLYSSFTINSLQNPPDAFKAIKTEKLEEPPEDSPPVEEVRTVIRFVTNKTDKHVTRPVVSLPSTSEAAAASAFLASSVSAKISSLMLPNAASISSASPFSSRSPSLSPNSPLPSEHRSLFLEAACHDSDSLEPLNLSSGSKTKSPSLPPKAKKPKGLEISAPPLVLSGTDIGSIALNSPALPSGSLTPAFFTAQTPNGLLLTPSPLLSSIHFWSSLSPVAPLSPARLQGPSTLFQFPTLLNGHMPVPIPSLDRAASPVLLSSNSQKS
# In short: as §1
# FEV = biological target: T6, FEV (Homo sapiens, UniProt Q99581 1-238); conditions: protein: recombinant; tags: N-terminal GST; dsDNA, one strand shown
# T6 sequence: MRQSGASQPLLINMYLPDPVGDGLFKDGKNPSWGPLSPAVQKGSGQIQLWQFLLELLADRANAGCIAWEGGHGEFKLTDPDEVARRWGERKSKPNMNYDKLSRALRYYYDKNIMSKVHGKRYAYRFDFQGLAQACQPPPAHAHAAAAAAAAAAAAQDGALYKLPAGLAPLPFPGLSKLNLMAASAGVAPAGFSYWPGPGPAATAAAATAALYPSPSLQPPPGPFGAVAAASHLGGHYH
# In short: as §1
# ETV5 = ETV5 (Homo sapiens, UniProt P41161 1-510); conditions: protein: recombinant; tags: N-terminal GST; dsDNA, one strand shown
# In short: as §1
# HSF1 = HSF1 (Homo sapiens, UniProt Q00613 1-529); conditions: protein: recombinant; tags: N-terminal GST; chain copies: 3; dsDNA, one strand shown
# In short: as §1
# SPIC = biological target: T7, SPIC (Homo sapiens, UniProt Q8N5J4 1-248); conditions: protein: recombinant; tags: N-terminal GST; dsDNA, one strand shown
# T7 sequence: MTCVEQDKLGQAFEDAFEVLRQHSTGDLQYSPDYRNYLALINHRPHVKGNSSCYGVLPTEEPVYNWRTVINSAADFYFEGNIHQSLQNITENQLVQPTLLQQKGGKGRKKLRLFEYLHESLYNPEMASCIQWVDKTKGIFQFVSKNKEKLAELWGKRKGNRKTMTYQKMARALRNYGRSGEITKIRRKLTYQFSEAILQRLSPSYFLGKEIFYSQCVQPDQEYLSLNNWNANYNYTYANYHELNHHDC
# In short: as §1
# ELF4 = ELF4 (Homo sapiens, UniProt Q99607 1-663); conditions: protein: recombinant; tags: N-terminal GST; dsDNA, one strand shown
# In short: as §1
# ELK4 = biological target: T8, ELK4 (Homo sapiens, UniProt P28324-2 1-405); conditions: protein: recombinant; tags: N-terminal GST; dsDNA, one strand shown
# T8 sequence: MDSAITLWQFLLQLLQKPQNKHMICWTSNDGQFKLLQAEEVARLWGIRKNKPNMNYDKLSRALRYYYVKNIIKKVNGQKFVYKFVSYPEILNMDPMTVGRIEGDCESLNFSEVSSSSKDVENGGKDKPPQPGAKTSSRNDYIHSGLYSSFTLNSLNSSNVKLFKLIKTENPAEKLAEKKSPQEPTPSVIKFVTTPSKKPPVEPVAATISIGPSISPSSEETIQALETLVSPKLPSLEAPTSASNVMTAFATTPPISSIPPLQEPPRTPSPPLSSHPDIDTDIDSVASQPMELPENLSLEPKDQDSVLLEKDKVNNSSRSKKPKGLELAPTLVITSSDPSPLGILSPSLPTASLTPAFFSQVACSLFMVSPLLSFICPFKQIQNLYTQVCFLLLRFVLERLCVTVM
# In short: as §1
# ETV2 = biological target: T9, ETV2 (Homo sapiens, UniProt O00321 1-342); conditions: protein: recombinant; tags: N-terminal GST; dsDNA, one strand shown
# T9 sequence: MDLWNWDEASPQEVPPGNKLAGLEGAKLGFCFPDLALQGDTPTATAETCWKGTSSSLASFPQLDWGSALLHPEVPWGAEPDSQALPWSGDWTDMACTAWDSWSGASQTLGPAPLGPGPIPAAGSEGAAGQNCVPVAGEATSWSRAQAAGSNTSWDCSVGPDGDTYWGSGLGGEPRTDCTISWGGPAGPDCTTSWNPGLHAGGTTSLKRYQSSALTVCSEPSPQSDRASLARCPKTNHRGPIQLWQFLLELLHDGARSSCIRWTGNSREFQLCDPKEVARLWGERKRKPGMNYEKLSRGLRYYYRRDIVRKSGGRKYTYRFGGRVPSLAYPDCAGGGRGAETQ
# In short: as §1
# ELF3 = biological target: T10, ELF3 (Homo sapiens, UniProt P78545 1-371); conditions: protein: recombinant; tags: N-terminal GST; dsDNA, one strand shown
# T10 sequence: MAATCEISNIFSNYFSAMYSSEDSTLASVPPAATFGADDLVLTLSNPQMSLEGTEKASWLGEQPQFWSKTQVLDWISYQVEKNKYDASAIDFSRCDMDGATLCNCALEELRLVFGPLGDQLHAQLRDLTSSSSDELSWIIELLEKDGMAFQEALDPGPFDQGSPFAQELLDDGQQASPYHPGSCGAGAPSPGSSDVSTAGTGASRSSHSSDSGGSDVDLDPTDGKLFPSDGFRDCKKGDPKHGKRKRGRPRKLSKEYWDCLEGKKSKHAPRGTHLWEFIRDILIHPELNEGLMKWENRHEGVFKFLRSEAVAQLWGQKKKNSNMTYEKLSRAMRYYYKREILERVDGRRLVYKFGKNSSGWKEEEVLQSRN
# In short: as §1
# CRX = CRX (Homo sapiens, UniProt O43186 1-299); conditions: protein: recombinant; tags: N-terminal GST; dsDNA, one strand shown
# In short: as §1
# ETV1 = ETV1 (Homo sapiens, UniProt P50549 1-477); conditions: protein: recombinant; tags: N-terminal GST; dsDNA, one strand shown
# In short: as §1
# Chain of CRX (O43186 whole entry): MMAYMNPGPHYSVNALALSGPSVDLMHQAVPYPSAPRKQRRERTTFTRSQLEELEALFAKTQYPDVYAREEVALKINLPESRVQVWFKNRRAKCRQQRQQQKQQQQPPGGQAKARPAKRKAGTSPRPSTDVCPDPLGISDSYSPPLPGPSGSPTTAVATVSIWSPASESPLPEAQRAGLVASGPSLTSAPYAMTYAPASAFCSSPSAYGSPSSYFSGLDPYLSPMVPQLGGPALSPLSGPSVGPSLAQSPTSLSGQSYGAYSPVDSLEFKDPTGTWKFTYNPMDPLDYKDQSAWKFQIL
# Chain of ELF1 (P32519 whole entry): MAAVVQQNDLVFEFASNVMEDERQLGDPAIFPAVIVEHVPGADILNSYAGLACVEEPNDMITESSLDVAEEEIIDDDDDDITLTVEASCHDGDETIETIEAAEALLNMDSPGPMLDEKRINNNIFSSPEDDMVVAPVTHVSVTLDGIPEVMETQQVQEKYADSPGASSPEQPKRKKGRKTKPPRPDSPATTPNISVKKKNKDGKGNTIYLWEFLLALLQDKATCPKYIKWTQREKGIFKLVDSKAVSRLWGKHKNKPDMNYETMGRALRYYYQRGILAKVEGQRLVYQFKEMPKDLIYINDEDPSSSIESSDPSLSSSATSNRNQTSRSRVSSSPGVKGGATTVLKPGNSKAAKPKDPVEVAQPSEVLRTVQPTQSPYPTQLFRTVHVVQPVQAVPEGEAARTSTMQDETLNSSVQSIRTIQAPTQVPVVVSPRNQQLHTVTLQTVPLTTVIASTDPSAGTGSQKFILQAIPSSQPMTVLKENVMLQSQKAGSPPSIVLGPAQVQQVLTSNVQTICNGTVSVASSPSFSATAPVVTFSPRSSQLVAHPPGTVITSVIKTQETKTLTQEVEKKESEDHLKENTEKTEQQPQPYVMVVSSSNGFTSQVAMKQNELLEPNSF
# Chain of ELF4 (Q99607 whole entry): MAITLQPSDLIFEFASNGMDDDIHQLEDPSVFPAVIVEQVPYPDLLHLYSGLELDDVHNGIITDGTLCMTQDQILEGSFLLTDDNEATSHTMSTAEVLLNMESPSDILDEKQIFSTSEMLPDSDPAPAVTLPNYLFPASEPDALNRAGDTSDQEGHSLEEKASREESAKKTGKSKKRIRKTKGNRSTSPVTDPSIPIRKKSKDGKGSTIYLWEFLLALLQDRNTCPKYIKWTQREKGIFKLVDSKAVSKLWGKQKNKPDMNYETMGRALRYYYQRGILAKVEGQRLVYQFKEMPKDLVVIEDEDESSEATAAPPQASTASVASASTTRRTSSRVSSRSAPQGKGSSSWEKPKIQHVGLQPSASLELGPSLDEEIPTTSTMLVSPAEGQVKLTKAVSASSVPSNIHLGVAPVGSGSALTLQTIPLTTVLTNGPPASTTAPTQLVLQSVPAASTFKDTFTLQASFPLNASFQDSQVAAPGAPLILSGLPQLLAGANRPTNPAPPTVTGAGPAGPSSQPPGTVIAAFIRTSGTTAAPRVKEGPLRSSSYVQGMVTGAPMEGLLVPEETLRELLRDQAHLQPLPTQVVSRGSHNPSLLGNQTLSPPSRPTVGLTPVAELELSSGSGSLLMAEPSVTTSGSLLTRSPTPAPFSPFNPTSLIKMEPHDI
# Chain of HSF1 (Q00613 whole entry): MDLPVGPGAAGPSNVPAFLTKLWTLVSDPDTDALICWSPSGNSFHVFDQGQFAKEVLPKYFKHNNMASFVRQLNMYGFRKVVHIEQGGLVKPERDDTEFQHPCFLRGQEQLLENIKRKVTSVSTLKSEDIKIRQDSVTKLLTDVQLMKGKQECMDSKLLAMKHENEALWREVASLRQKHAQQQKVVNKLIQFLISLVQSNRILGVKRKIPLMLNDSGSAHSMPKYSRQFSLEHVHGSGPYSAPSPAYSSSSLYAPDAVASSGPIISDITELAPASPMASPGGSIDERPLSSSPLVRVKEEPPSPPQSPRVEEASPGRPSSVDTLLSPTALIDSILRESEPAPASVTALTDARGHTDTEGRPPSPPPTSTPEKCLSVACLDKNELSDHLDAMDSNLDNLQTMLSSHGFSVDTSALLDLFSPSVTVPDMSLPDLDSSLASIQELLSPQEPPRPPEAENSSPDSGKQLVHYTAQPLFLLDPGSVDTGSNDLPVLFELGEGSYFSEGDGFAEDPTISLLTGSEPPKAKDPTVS
# Chain of ETV5 (P41161 whole entry): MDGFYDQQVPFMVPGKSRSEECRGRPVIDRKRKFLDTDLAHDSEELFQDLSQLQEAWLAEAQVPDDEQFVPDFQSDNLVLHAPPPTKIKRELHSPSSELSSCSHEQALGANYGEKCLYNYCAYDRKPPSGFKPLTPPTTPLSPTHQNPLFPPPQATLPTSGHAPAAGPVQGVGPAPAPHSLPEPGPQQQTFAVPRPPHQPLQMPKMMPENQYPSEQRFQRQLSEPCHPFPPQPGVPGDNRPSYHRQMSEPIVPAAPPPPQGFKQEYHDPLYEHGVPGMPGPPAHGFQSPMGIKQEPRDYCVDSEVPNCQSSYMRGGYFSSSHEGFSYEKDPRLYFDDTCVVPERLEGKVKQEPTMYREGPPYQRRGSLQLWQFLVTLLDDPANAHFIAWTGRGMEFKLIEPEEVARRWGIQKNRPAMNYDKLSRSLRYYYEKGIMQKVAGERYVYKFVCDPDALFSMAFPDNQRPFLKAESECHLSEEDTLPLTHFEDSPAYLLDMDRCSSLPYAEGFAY
# Chain of ETV1 (P50549 whole entry): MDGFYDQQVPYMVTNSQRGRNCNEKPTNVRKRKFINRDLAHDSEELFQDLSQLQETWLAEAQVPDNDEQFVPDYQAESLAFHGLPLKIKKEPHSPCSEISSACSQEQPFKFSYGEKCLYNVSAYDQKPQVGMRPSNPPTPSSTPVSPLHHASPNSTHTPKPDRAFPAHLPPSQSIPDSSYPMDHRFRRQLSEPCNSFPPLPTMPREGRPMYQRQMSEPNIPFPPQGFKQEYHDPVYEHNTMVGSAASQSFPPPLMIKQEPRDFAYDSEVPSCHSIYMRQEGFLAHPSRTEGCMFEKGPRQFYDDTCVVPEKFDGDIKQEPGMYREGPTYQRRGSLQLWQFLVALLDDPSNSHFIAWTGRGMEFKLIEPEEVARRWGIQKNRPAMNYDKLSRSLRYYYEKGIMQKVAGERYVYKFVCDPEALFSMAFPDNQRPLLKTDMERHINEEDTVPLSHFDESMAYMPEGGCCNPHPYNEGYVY
# Chain of SPIB (Q01892 whole entry): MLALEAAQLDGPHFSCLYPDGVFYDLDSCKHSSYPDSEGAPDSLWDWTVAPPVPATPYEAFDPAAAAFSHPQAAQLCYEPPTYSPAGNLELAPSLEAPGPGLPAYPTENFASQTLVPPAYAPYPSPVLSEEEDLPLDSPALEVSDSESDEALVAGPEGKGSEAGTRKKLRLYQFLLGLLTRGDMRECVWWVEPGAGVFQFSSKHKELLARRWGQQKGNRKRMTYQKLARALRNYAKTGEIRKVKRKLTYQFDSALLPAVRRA
sequence,measurement,setting,value
CCCTGG,binding signal,FLI1,"1.1 fold enrichment (6-mer frequency, TF over GST control)"
same,binding signal,ELK1,"1.13 fold enrichment (6-mer frequency, TF over GST control)"
same,binding signal,GABPA,"1.21 fold enrichment (6-mer frequency, TF over GST control)"
same,binding signal,ELF1,"1.19 fold enrichment (6-mer frequency, TF over GST control)"
same,binding signal,EHF,"1.11 fold enrichment (6-mer frequency, TF over GST control)"
same,binding signal,SPI1,"1.06 fold enrichment (6-mer frequency, TF over GST control)"
same,binding signal,SPIB,"1.09 fold enrichment (6-mer frequency, TF over GST control)"
same,binding signal,ELK3,"1.03 fold enrichment (6-mer frequency, TF over GST control)"
same,binding signal,FEV,"1.08 fold enrichment (6-mer frequency, TF over GST control)"
same,binding signal,ETV5,"1.09 fold enrichment (6-mer frequency, TF over GST control)"
same,binding signal,HSF1,"1.11 fold enrichment (6-mer frequency, TF over GST control)"
same,binding signal,SPIC,"1.25 fold enrichment (6-mer frequency, TF over GST control)"
same,binding signal,ELF4,"1.14 fold enrichment (6-mer frequency, TF over GST control)"
same,binding signal,ELK4,"1.21 fold enrichment (6-mer frequency, TF over GST control)"
same,binding signal,ETV2,"1.04 fold enrichment (6-mer frequency, TF over GST control)"
same,binding signal,ELF3,"1 fold enrichment (6-mer frequency, TF over GST control)"
same,binding signal,CRX,"1.06 fold enrichment (6-mer frequency, TF over GST control)"
same,binding signal,ETV1,"1.18 fold enrichment (6-mer frequency, TF over GST control)"
